HEK293 viab: GF-AFC viability counterscreen for inhibitors of alpha-synuclein gene (SNCA) expression; HEK-293-SNCA-luc viability, GF-AFC fluorescence, 24 h; Potency, µM (top dose mostly 57.1 µM), without a hit: top-dose activity change, negative = cytotoxicity, most hits filed as cytotoxic; 150,000 tested, 0.12% active; AID 1671193, 2021;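 also: potency is read from the fitted curve at half-maximal effect; 0% = DMSO-treated cells and -100% = medium-only wells without cells; nearly all actives have a fitted effect of over 30% in size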
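Cytotoxicity counterscreen: after 24 h compound treatment of genome-edited SNCA-luciferase HEK-293 cells, live-cell protease substrate GF-AFC read by fluorescence after 30 min; activity scaled between DMSO (0%) and medium-only (-100%), curves Hill-fitted.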
KDM5B inhibitor: Primary screen for KDM5B Histone Demethylases FDH-coupled qHTS; Lysine-specific demethylase 5B (Homo sapiens), Q9UGL1; KDM5B demethylase, FDH-coupled NADH fluorescence (FDH is formaldehyde dehydrogenase); Potency, µM (top dose mostly 57.7 µM), usual class: inhibitors; 220,000 tested, 2.6% active; also: potency is read from the fitted curve at half-maximal effect; 0% is about no effect; nearly all actives have a fitted effect of over 70% in size
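Inhibition is measured as reduced NADH fluorescence generation from FDH coupling to formaldehyde release. Truncated KDM5BΔAP at 200 nM final acts on H3K4me3 peptide (12.5 µM in substrate mix) in pH 7.5 HEPES buffer with Tween-20, 30 min, room temperature.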
SNCA expr inh: Primary qHTS assay for inhibitors of alpha-synuclein gene (SNCA) expression; Potency, µM (series often up to 57.2 µM), without a hit: at the highest dose activity change, negative = inhibition, usual class: inhibitors; 140,000 tested, 0.17% active; HEK-293 SNCA-luciferase knock-in, luminescence, 24 h;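 also: potency is read from the fitted curve at half-maximal effect; plate controls were DMSO cells for no effect and cell-free wells for full effect; nearly all actives have a fitted effect of over 45% in size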
IP6K1 inh: Primary qHTS assay for small molecule inhibitors of Inositol hexaphosphate kinase 1 (IP6K1). IP6K1 kinase, ADP-Glo luminescence, 2 h; stronger effect = lower value. activity change, % (series mostly up to about 58 µM). Inositol hexakisphosphate kinase 1 (Homo sapiens), Q92551. 140,000 tested, 0.81% active. AID 1645851, 2021; in the data active = activity change below about -25%; also: % is scaled to controls: 0 for no effect and ±100 for the full control effect
Target sequence (Q92551 whole entry, looked up): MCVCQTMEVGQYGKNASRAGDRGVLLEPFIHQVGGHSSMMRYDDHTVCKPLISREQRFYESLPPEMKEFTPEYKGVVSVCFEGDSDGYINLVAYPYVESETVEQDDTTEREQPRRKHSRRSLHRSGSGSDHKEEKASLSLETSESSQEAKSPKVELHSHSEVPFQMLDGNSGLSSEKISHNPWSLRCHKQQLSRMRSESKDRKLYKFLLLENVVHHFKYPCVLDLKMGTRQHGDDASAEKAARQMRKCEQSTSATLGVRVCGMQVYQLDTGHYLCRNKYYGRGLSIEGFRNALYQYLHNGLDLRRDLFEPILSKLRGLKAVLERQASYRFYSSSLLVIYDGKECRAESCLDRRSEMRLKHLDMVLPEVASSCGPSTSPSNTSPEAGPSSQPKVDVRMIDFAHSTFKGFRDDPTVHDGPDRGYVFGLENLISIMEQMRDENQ
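ADP-Glo luminescence measures ADP made by human IP6K1 during a 2 h RT reaction with ATP/IP6 (mix at 1.3 mM/130 uM); top library doses 57.5 and 19.1 uM final.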
Active calls of the source: *; [ ] = another dose, or the depositor's remark. A selection: hits, their analogues and other compounds. The true share with any hit is near 2.8%. Unless noted, calls follow the shape of the dose curve; as a rule, active = well fitted curve in the direction sought with a large enough effect; inconclusive = small, poorly fitted or top-dose-only effect, or another doubt; inactive = no such curve, though single readings can be large; an effect the other way counts as inactive or inconclusive.

CCCn1nccc1C(=O)NCc1cccnc1Oc1ccc(C)nc1 was read as HEK293 viab 0%, KDM5B inhibitor 32µM*, SNCA expr inh -3% and IP6K1 inh -14.
`O=C1CC2(CCN(C(=O)c3ccccc3)CC2)Oc2ccccc21` gave HEK293 viab -1%[87.6 µM], KDM5B inhibitor 32µM*, SNCA expr inh 8%[87.6 µM] and IP6K1 inh 1.
Cn1ccc2c(C(=O)NCCC(N)=O)nc(-c3ccccc3)cc21 was read as HEK293 viab -3%[87.6 µM], KDM5B inhibitor 32µM*, SNCA expr inh -12%[87.6 µM] and IP6K1 inh -10.
For CN(C)C[C@@H]1CN(Cc2cccnc2)C[C@H]1NC(=O)c1cc2ccccc2[nH]1 the results were HEK293 viab -10%, KDM5B inhibitor 28µM*, SNCA expr inh -18% and IP6K1 inh 4.
COc1ccc(OCC2(C)COc3ccc(C(=O)NCc4cccc(F)c4)cc3N2)cc1 (configuration not stated) was read as HEK293 viab -9%[87.6 µM], KDM5B inhibitor 32µM*, SNCA expr inh -26%[87.6 µM] and IP6K1 inh 10.
CCOCC(=O)N1CCC(O)(c2ccccc2)[C@H](N2CCCC2)C1 (some centres not stated) was read as HEK293 viab 0%, KDM5B inhibitor 10µM*, SNCA expr inh 16% and IP6K1 inh 17.
`O=C(Cc1ccccc1)NCCC1CCN(C(=O)Nc2cc(F)ccc2F)CC1` gave HEK293 viab 9%, KDM5B inhibitor inactive, SNCA expr inh -6% and IP6K1 inh 2.
Screening N#Cc1ccccc1CN1CCN(c2nccc(CCC(F)(F)F)n2)CC1 returned HEK293 viab 8%, KDM5B inhibitor inactive, SNCA expr inh -16% and IP6K1 inh 11.
Screening CC(=O)Nc1ccc(Nc2ncnc3c2cnn3C)cc1 returned HEK293 viab 8%, KDM5B inhibitor inactive, SNCA expr inh 241% and IP6K1 inh -3.
`O=C(NC1CCCc2c1[nH]c1ccccc21)c1ccccc1` (configuration not stated) gave HEK293 viab 7%, KDM5B inhibitor inconclusive, SNCA expr inh 28% and IP6K1 inh -4.
Screening CCc1noc(-c2cccn3c(CNC(=O)c4ccccc4)nnc23)n1 returned HEK293 viab -11%, KDM5B inhibitor 28µM*, SNCA expr inh -4% and IP6K1 inh 16.
Screening CCCc1noc(-c2cccn3c(CNC(=O)c4cc(Cl)ccc4F)nnc23)n1 returned HEK293 viab 5%, KDM5B inhibitor 22µM*, SNCA expr inh inconclusive and IP6K1 inh 12.
N#Cc1ccc(CN2C[C@@H]3OCC(=O)N(CC(N)=O)[C@@H]3C2)cc1 was read as HEK293 viab -2%[87.6 µM], KDM5B inhibitor 35µM*, SNCA expr inh -23%[87.6 µM] and IP6K1 inh -5.
For Cc1cn2nc(C(=O)NC3CCCCCC3)cc2c(N2CCSCC2)n1 the results were HEK293 viab -1%, KDM5B inhibitor inconclusive, SNCA expr inh -25% and IP6K1 inh -6.
`O=C(COc1ccccc1)N1CCCC2(C1)Nc1cccnc1NC2=NCc1ccccc1` (configuration not stated) gave HEK293 viab -1%, KDM5B inhibitor inconclusive, SNCA expr inh -8% and IP6K1 inh 5.
Cc1ccccc1Cn1cc(-c2ccncc2)cc1C(=O)NC(C)c1ccccn1 (configuration not stated) was read as HEK293 viab -12%, KDM5B inhibitor 32µM*, SNCA expr inh 3% and IP6K1 inh 2.
`CCC[C@@H](C=O)NC(=O)[C@H](CC(C)C)NC(=O)[C@H](CC(C)C)NC(=O)OCc1ccccc1` gave HEK293 viab inconclusive and SNCA expr inh 1.9µM*.
Screening O=c1[nH]c(N2CCOCC2)nc2c1CCN(Cc1ccccc1Cl)CC2 returned HEK293 viab -4%, KDM5B inhibitor inactive, SNCA expr inh 1% and IP6K1 inh 19.
Screening COc1cccc(-c2ccc3c(n2)CNC(=O)CO3)c1 returned HEK293 viab 3%[87.6 µM], KDM5B inhibitor 32µM*, SNCA expr inh 132%[87.6 µM] and IP6K1 inh 11.
CNC(=O)c1cc(Nc2cccc(N(C)C)c2)cc2c1OCCN2Cc1cccnc1 was read as HEK293 viab 7%[87.6 µM], KDM5B inhibitor inconclusive, SNCA expr inh 6%[87.6 µM] and IP6K1 inh -19.
CC(=O)NCC(=O)NC1CC(C)(C)Cc2nc(N(C)Cc3ccccc3)ncc21 (configuration not stated) was read as HEK293 viab 5%, KDM5B inhibitor 32µM*, SNCA expr inh -12% and IP6K1 inh 30.
`c1cc2cc(CNC3CC3)ccc2[nH]1` gave KDM5B inhibitor inactive.
`Cc1cc(=O)n(CC(=O)Nc2cccc(Cl)c2)c(N2CCc3ccccc3C2)n1` gave HEK293 viab inconclusive, KDM5B inhibitor 13µM*, SNCA expr inh inconclusive and IP6K1 inh -3.
Screening Cc1nn(-c2ccccc2)c2c1C(C)N(C1CCN(C(=O)Nc3ccc(Cl)cc3)CC1)C2=O (configuration not stated) returned IP6K1 inh -2.
CCc1ccc(Nc2ncncc2-c2nc(-c3ccccc3)no2)cc1 was read as HEK293 viab 2%, KDM5B inhibitor inactive, SNCA expr inh inconclusive and IP6K1 inh -6.
`Cn1cc(CN2CCNc3cnc(-c4ccccc4)cc3C2)cn1` gave HEK293 viab -7%[87.6 µM], KDM5B inhibitor 28µM*, SNCA expr inh -28%[87.6 µM] and IP6K1 inh -21.
For CNC(=O)c1cc(-c2ccccc2C)cc2c1OCCN2Cc1cccnc1 the results were HEK293 viab -12%[87.6 µM], KDM5B inhibitor inconclusive, SNCA expr inh 4%[87.6 µM] and IP6K1 inh 4.
Cc1cccc(-c2[nH]c(C(C)(C)C)nc2-c2ccc3c(c2)OCO3)n1 was read as HEK293 viab -16% and SNCA expr inh -31%.
COc1ccc(-c2cc3nc4c(c(=O)n3[nH]2)CN(C(=O)c2sccc2C)CC4)cc1 was read as HEK293 viab 5%, KDM5B inhibitor inconclusive, SNCA expr inh -22% and IP6K1 inh 3.
For COCCNc1ncc(-c2ccsc2)c2c1OCC2 the results were HEK293 viab 5%[87.6 µM], KDM5B inhibitor 35µM*, SNCA expr inh 95%[87.6 µM] and IP6K1 inh 6.
`O=C(NCc1ccc(F)cc1)C1CC(=O)N(c2n[nH]c3ccccc23)C1` (configuration not stated) gave HEK293 viab 14%, KDM5B inhibitor inconclusive, SNCA expr inh -10% and IP6K1 inh 3.
CCC(=O)Nc1ccc(-c2c(-c3ccc(C)cc3)nn(-c3ccc(F)cc3)c2OC(C)=O)cc1 was read as HEK293 viab -7%, KDM5B inhibitor inconclusive, SNCA expr inh 2% and IP6K1 inh -8.

Bioassay records as filed in PubChem BioAssay.
